Screens: PubChem BioAssay, National Center for Advancing Translational Sciences (NCATS)
Most compounds without a hit are left out; they make up all but 21% or so of the library.
VP16 counter: Gal4-VP16 reporter inhibition counter-screen | Potency, µM (series often up to 53.6 µM), inactives show top-dose activity, negative = inhibition, most hits filed as inhibitors | Drosophila S2 Gal4-VP16 UAS-luciferase, luminescence, 20 h | 310,000 tested, 3.5% active;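 further: Gal4-VP16 expression switched on by copper sulfate through the metallothionein promoter; potency means the concentration at half of the fitted maximal effect; nearly all actives have a fitted effect of over 50% in size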
TDP1 cell noCPT: qHTS for Inhibitors of human tyrosyl-DNA phosphodiesterase 1 (TDP1): qHTS in cells in absence of CPT; DT40 Tdp1-/- hTDP1 cells, no CPT, ATP luminescence, 48 h; Potency, µM (series often up to 46.2 µM), without a hit: at the highest dose activity change, negative = growth inhibition, most hits filed as inhibitors; AID 686978, 2013; 420,000 tested, 15% active; further: potency means the concentration at half of the fitted maximal effect; nearly all actives have a fitted effect of over 55% in size
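Stably hTDP1-transfected Tdp1-null chicken DT40 cells were treated with library compounds minus camptothecin and grown for at least 48 hr at 37 °C, after which cellular ATP was quantified by luminescence.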
DT40 TDP1 CPT: growth inhibition of DT40 Tdp1-/-;hTDP1 cells with camptothecin (screen for TDP1 inhibitors); chicken DT40 Tdp1-/-;hTDP1 cells + 20 nM CPT, ATP luminescence, 48 h; Potency, µM (series often up to 46.2 µM), for inactives: at the highest dose activity change, negative = growth inhibition, most hits filed as inhibitors; 420,000 tested, 12% active; further: potency means the concentration at half of the fitted maximal effect; nearly all actives have a fitted effect of over 55% in size
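Chicken DT40 Tdp1-/- cells complemented with human TDP1, 400 cells/well, exposed to compounds plus 20 nM camptothecin for at least 48 h at 37 C; viability read as ATP content by CellTiter-Glo luminescence.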
RORg inh: ROR gamma (mouse) transcription inhibition; P51450; Drosophila S2 Gal4-RORgamma UAS-luciferase reporter, 20 h; Potency, µM (top dose mostly 53.6 µM), for inactives: top-dose activity change, negative = inhibition, hits mostly inhibitors; 310,000 tested, 5.4% active; further: potency means the concentration at half of the fitted maximal effect; nearly all actives have a fitted effect of over 60% in size
Target sequence (P51450 whole entry, looked up, the tested form may be a part): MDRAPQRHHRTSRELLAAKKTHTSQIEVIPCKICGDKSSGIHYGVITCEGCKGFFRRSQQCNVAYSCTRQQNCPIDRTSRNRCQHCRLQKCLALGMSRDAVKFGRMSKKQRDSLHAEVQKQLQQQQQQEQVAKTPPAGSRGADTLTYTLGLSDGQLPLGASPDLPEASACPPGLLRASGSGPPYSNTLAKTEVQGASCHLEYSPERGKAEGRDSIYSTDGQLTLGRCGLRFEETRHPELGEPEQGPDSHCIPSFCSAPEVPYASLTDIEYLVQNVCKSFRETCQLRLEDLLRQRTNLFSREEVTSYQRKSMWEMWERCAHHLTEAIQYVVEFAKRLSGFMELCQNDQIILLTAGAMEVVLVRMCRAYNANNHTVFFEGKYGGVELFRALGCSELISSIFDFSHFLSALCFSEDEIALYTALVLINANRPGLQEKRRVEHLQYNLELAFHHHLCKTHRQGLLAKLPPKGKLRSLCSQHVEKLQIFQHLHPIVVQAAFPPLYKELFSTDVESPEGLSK
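Schneider cells (Drosophila), stable Gal4 DBD–ROR gamma + UAS-luc; 1 hr cmpd preincubation; Cu2+ induction 700 uM final; 20 hr ambient; luminescence.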
ELG1 repair inh: inhibitors of ELG1-dependent DNA repair in HEK293T cells; HEK293T ELG1-luciferase reporter, luminescence, 16 h; DNA damage induced by 5-fluorouridine; Potency, µM (series often up to 46.1 µM), for inactives: at the top dose activity change, negative = inhibition, usual class: inhibitors; 330,000 tested, 2.3% active; AID 504467; further: potency means the concentration at half of the fitted maximal effect; nearly all actives have a fitted effect of over 55% in size
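In this reporter screen, reduction of luminescence relative to DMSO vehicle indicated activity. Compounds and 5-fluorouridine were added together to 2,000 cells per well, incubated for 16 hr at 37 °C, then developed with ONE-Glo.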
IL-1B inflam inh: inhibitors of inflammasome signaling (IL-1 beta secretion); THP-1 LPS/ATP IL-1B secretion, AlphaLISA, 16 h; stronger effect = lower value; activity change, % at 57.5 µM; 360,000 tested, 4.7% active; in the data active means activity change below about -50%; inconclusive means mostly about -30% to -49%
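THP-1 cells pretreated 1 hr with compounds (up to 57.5 uM final), then stimulated with LPS (250 ng/mL final) plus ATP (1.25 mM final); secreted IL-1B measured by AlphaLISA after 16 hr, decreased signal indicating inhibition.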
* = called active by the depositor; ? = inconclusive; · = no result shown; ! = not confirmed by another sample; [ ] = dose if it differs, or a comment. Unless noted, the call rests on the fitted dose curve; in most records, active means well fitted curve in the direction sought with a large enough effect; inconclusive means small, poorly fitted or top-dose-only effect, or another doubt; inactive means no such curve, though single readings can be large; an effect the other way counts as inactive or inconclusive. On the % scale 0 is the no-effect control and ±100 the full control effect.

SMILES	VP16 counter	TDP1 cell noCPT	DT40 TDP1 CPT	RORg inh	ELG1 repair inh	IL-1B inflam inh
COc1cc(OC)c(N(C)S(=O)(=O)c2cccc(C(=O)NC3=NCCS3)c2)cc1Cl	?	?	23µM*	10µM*	16µM*	-17
O=C(CSc1nc2ccccc2s1)NCCOc1ccccc1	?	-2%	-19%	?	?	13
CS(=O)(=O)N1CCC(C(=O)N2CCN(c3cccc(Cl)c3)CC2)CC1	-2%	-29%	1%	3%	-8%	10
Cc1cc(C)cc(NC(=O)CN2CCN(c3ccccc3)CC2)c1	-3%	?	-18%	2%	0%	0
Cc1cccc(NC(=O)CNC(=O)c2cc(S(=O)(=O)N(C)C)ccc2N2CCCC2)c1C	·	?	-22%	·	·	-19
Cc1ccccc1NC(=S)Nc1ccccc1	?	-18%	-6%	?	-15%	17
O=C(c1ccncc1)N1N=C(c2ccc(Br)cc2)CC1c1ccccc1O (stereo not drawn)	-15%	?	?	25%	?	-63*
COc1ccc(/C=N/NC(=O)c2cccc([N+](=O)[O-])c2)cc1OC(=O)c1ccc(C)cc1	?	?	?	5µM*	-5%	26
O=[N+]([O-])c1ccc(S(=O)(=O)NCCN2CCOCC2)cc1	2%	1%	-2%	-5%	?	0
COc1ccccc1C1C([N+](=O)[O-])=CC([N+](=O)[O-])=CN1C (stereo not drawn)	11µM*	?	?	?	?	-13
Cc1ccc(S(=O)(=O)Nc2ccc(C(=O)N3CCOCC3)cc2)cc1	-4%	-25%	0%	27%	-1%	20
O=C(CSc1nc2ccccc2s1)NNC(=S)Nc1ccc(Cl)cc1	8.9µM*	?	-5%	5µM*	-2%	25
COc1ccc(-c2onc(C)c2-c2cnn(-c3ccccc3)c2)c(O)c1	12%	21µM*	?	-1%	?	-18
CC(C)C[C@H](NC(=O)OC(C)(C)C)C(=O)N[C@@H](CO)[C@H](O)[C@@H]1C[C@@H]1C(=O)N1CCCC1	3%	-1%	-5%	6%	?	12
O=C(C1=C[C@H](C2CC2)C[C@H](OCCCCO)O1)N1CCN(Cc2ccccc2)CC1	4%	-23%	?	14%	?	-1
Cc1ccsc1-c1nc(C(N)=O)c2[nH]c(=O)n(-c3ccc(Cl)cc3)c2n1	-3%	4.1µM*	5.8µM*	5%	?	-21
Cc1ccc(CNC(=O)c2c(-c3ccc(F)cc3F)noc2C)o1	·	-26%	-25%	·	·	·
COc1ccc(Cn2c(SCc3ccc(C(=O)NC4CCCCC4)cc3)nc3cccnc32)cc1	·	15µM*	?	·	·	·
CCC1CCCCN1C(=O)Cn1c(=O)n(CC2CCC(C(=O)NC)CC2)c(=O)c2sccc21 (stereo not drawn)	·	-9%	-26%	·	·	·
CCN1C[C@@H]2[C@@H]3C(=O)N(Cc4ccccc4)C(=O)[C@@H]3[C@](C)(C1=O)N2C(=O)c1ccc(C(F)(F)F)cc1	·	-26%	-5%	·	·	-4
Cc1cccc(NC(c2ccccc2C)c2ccc3ccc(C)nc3c2O)n1 (stereo not drawn)	·	15µM*	?	·	·	·
Cc1ccccc1OCC(=O)Nc1cccc(NC(=O)c2ccco2)c1	-6%	?	?	20%	-24%	-7
COC(=O)C1=C(C)NC(=O)CC1c1cccc(Cl)c1Cl (stereo not drawn)	-2%	?	?	-25%	0%	35
O=C(COC(=O)c1ccc(Cl)nc1)NCCc1ccccc1	·	26%	-12%	·	-9%	6
O=C(Nc1cnccn1)c1cccc(C(F)(F)F)c1	11%	-15%	-9%	?	?	-18
SMILES	VP16 counter	TDP1 cell noCPT	DT40 TDP1 CPT	RORg inh	ELG1 repair inh	IL-1B inflam inh
CC1(C(=O)NCC2CC2)Cc2c(-c3cccc(C(N)=O)c3)ccnc2O1 (stereo not drawn)	·	?	?	·	·	13
CCOc1ccc(-c2nnc(SCC(=O)NC(C)(C)C)nc2-c2ccc(OCC)c(OC)c2)cc1OC	11%	-20%	?	12%	-18%	3
CCn1c(CNC(=O)c2ccc(OC)cc2)nnc1SCC(=O)Nc1ccc(OC)cc1	·	-9%	-3%	·	·	·
CC(C)Nc1nnc(SCC(=O)Nc2sccc2C#N)s1	·	?	?	·	25%	0
CC(=O)N1c2ccc(S(=O)(=O)N3CCCC3C(=O)NCc3ccccc3Cl)cc2CC1C (stereo not drawn)	-5%	?	?	6.3µM*	-2%	-18
CCn1c(COc2ccccc2C)nnc1SCC(=O)CC(=O)Nc1ccccc1	?	?	?	7.1µM*	-11%	-1
COc1ccccc1C(=O)NCCC(=O)Nc1cccc(S(=O)(=O)N2CCCC2)c1	·	?	-26%	·	?	-21
COc1ccc(C(=O)NCc2ccccc2)cc1S(=O)(=O)N1CCCc2ccccc21	3%	?	16µM*	25%	-21%	5
O=C(O)c1cc([N+](=O)[O-])ccc1Oc1ccccc1	·	1%	2%	·	·	18
CC(=O)c1c(N2CCCCC2)nc(=S)n(Cc2ccccc2)c1C	-25%	?	26µM*	11µM*	-9%	-18
Cn1c(=O)oc2cc(S(=O)(=O)Nc3cccc(F)c3)ccc21	-4%	-1%	-13%	?	16%	3
COC(=O)[C@@]12C[C@@H](CC(=O)N3CCCCC3)C(=O)N(Cc3ccco3)C1=CCC(C)(C)C2	·	?	23µM*	·	·	-2
COC(=O)CCCn1cc(CN2CC(N3CCN(C)CC3)CS2(=O)=O)nn1 (stereo not drawn)	·	-9%	-1%	·	·	1
C=C(C)COc1ccc(-c2[nH]ncc2-c2ccccc2OC)c(O)c1	13µM*	26µM*	26µM*	8.9µM*	?	-60*
COc1cc(CNc2ccccc2)c([N+](=O)[O-])cc1OC	-6%	-26%	?	27%[1.91 µM]	-28%	-5
COc1cc(-c2nc3ccc(Cl)cn3c2Nc2ccc3c(c2)OCO3)ccc1O	·	13µM*	15µM*	·	·	·
COc1ccc(NC(=O)N(C)C[C@H]2Oc3c(NC(=O)NC(C)C)cccc3C(=O)N([C@H](C)CO)C[C@@H]2C)cc1	·	1%	2%	·	-15%	22
COc1ccc(N=C/C=C2\C=C(c3ccccc3)OC(C)(C)O2)cc1	0%	?	16µM*	-1%	?	-1
CCOC(=O)COc1cccc2c(=O)n(CC(=O)NCc3ccc(F)cc3)ccc12	-6%	0.52µM*	0.58µM*	-4%	?	45
